According to PubChem BioAssay AID720513 (Broad Institute, 2013):
In all, about 2,100 compounds went through this assay and about 480 (23%) were called active. Roughly 5% stayed inconclusive and do not appear here.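 Rule for the calls: active = fitted curve reaches 40% activation at or below the top valid concentration, in every replicate test; inconclusive = replicate tests disagree on the call; inactive = the rest, including activity in the opposite direction.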 The list is a sample of the results. Measured potencies and affinities stand elsewhere.

assay: activators raising PGC1a acetylation in cells, dose response, cell-based, cherry-picked samples, set 6 (AID 720513); details: U2OS PGC1a acetylation AlphaLISA, overnight, 0 = neutral, -100 = inhibitor control; series mostly up to 19.5 µM;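 note: cells made to overexpress flag tagged PGC1a plus GCN5 acetyltransferase by viral infection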

outcome, inactive:
O=C(NNS(=O)(=O)c1ccc(F)cc1)c1ccc(S(=O)(=O)N2CCCCC2)cc1
N#CC1(NC(=O)Cn2ncc(Cl)c(Cl)c2=O)CCCCC1
C#CCN(C[C@@H]1[C@@H](OC(=O)NCCCCCC)[C@@H](OC(=O)NCCCCCC)Cn2c(=O)ccc(=O)n21)S(=O)(=O)c1ccc(C)cc1
CO[C@H]1CN(C)C(=O)c2ccc(NS(=O)(=O)c3ccccc3)cc2OC[C@H](C)N(C(=O)NC(C)C)C[C@@H]1C
O=C(Nc1cc(S(=O)(=O)N2CCOCC2)ccc1Cl)c1cc([N+](=O)[O-])ccc1Cl
O=C(Cn1cc(C(F)(F)F)ccc1=O)Nc1cc(S(=O)(=O)N2CCOCC2)ccc1Cl
CCN(CC)S(=O)(=O)c1ccc(C(=O)Nc2cc(S(=O)(=O)N3CCOCC3)ccc2O)cc1
CCN(CC)c1ccc(S(=O)(=O)N2CCOCC2)cc1NC(=O)Cn1nc(C)c([N+](=O)[O-])c1C
Cc1nn(CCCC(=O)O)c(C)c1[N+](=O)[O-]
CCC(=O)NC1(Cc2ccc(O)cc2)CCCCC1
COCCNC(=O)CN(C(=O)CCC(=O)Nc1ccccn1)c1ccc(OC)cc1
CCN(CC)CCNc1ccc(C)c2sc3ccc(O)cc3c(=O)c12
Cc1cccc(CCN(CC(=O)NC(C)(C)C)C(=O)c2csnn2)c1
COc1ccc(S(=O)(=O)N(C)C[C@@H]2Oc3cc(C#CC4CC4)ccc3S(=O)(=O)N([C@H](C)CO)C[C@H]2C)cc1
C[C@H]1CN([C@@H](C)CO)S(=O)(=O)c2ccc(C3=CCCC3)cc2O[C@@H]1CN(C)C
Cc1ccc(S(=O)(=O)N(C)C[C@@H]2Oc3cc(C#Cc4ccncc4)ccc3S(=O)(=O)N([C@H](C)CO)C[C@H]2C)cc1
C[C@@H]1CN([C@@H](C)CO)S(=O)(=O)c2ccc(C3=CCCCC3)cc2O[C@H]1CN(C)C
Cc1ccc(S(=O)(=O)N(C)C[C@H]2Oc3cc(C#Cc4ccncc4)ccc3S(=O)(=O)N([C@H](C)CO)C[C@H]2C)cc1
Cc1ccc(S(=O)(=O)N(C)C[C@@H]2Oc3cc(C#Cc4ccncc4)ccc3S(=O)(=O)N([C@@H](C)CO)C[C@H]2C)cc1
COc1ccc(S(=O)(=O)N(Cc2cc3ccc(OC)cc3[nH]c2=O)CC2COCCO2)cc1 (configuration not stated)
Cn1c2c(c(=O)n(C)c1=O)C(c1cccc(F)c1)C(C#N)=C(N)O2 (configuration not stated)
Cc1ccc(S(=O)(=O)N(C)C[C@H]2Oc3ccc(NC(=O)CCC(F)(F)F)cc3C(=O)N([C@H](C)CO)C[C@@H]2C)cc1
CCOC(=O)c1ccc(N2C(=O)CC(N3CCC(O)(c4ccc(Br)cc4)CC3)C2=O)cc1 (configuration not stated)
Cn1ncc2c(O/N=C(\N)c3ccc(C(F)(F)F)cc3)ncnc21
CCOC(=O)CSc1nc2cc3c(cc2cc1C#N)OCCO3
CC(C)OC(=O)CSc1nc2cccnc2n1-c1ccc(F)cc1
O=C(/C=C/c1ccc(F)cc1)NNC(=O)CCN1CCN(Cc2ccccc2)CC1
Cc1[nH]c(=O)c(C(=O)/C=C/c2ccccc2)c2c1CCCC2
CC(=O)N1CCN(C(C)=O)C1c1ccccc1
O=S(=O)(Nc1ccccn1)c1ccc(-n2cccn2)cc1
CC1CCN(C(=O)COC(=O)c2ccc(Br)o2)CC1
CCOc1ccc(S(=O)(=O)N(C)c2ccc(OCC(=O)N3c4ccc(C)cc4C4CN(C)CCC43)cc2)cc1 (configuration not stated)
COc1ccc(OC)c(CNS(=O)(=O)c2cc(-c3cc(C)no3)ccc2OC)c1
CN(C[C@H]1N[C@@H](CO)[C@@H]1c1ccc(C2=CCCC2)cc1)C(=O)c1ccc(F)cc1
CN1OC[C@@H]2CN(S(=O)(=O)c3cccc4ccccc34)[C@H](c3ccc(N4CCCCC4)cc3)C[C@@H]21
CC(C)CC(OC(=O)c1cccs1)C(=O)NCc1ccco1 (configuration not stated)
Cc1cc(C)nc(N2CCC(C(=O)NCc3ccco3)CC2)n1
Cc1ccc(C)n1-c1ccc(-c2nnco2)cc1
COc1ccc2c3c([nH]c2c1)[C@@H](CO)N(C(=O)c1ccccc1)CC31CCN(S(=O)(=O)c2cccs2)CC1
COc1ccc2c3c(n(C)c2c1)[C@H](CO)NCC31CCN(Cc2cc(-c3ccccc3)on2)CC1
CCN(CC)Cc1c(O)ccc2c([N+](=O)[O-])c(C)n(-c3ccc(OC)cc3)c12
CCOC(=O)CN1C(=O)C(Sc2n[nH]c(-c3ccc(C)cc3)n2)CCc2ccccc21 (configuration not stated)
O=C1c2ccc(-c3ccc4c(c3)C(=O)N(CCCO)C4=O)cc2C(=O)N1CCCO
CNC[C@H]1Oc2ncc(C#CC3CCCCC3)cc2C(=O)N([C@H](C)CO)C[C@H]1C
O=C(Cn1cnc2c(nnn2Cc2ccc(Cl)cc2)c1=O)c1ccccc1
COc1cccc(OCc2nnc(SCC(=O)OCc3ccccc3)o2)c1
COc1ccc(CN(C)C[C@@H]2Oc3ccc(NS(=O)(=O)c4c(C)noc4C)cc3C(=O)N([C@H](C)CO)C[C@H]2C)cc1
Cc1cc(C)cc(N(CC(=O)Nc2c(C)n(C)n(-c3ccccc3)c2=O)S(C)(=O)=O)c1
C[C@@H]1CN([C@H](C)CO)C(=O)CCCn2nncc2CO[C@H]1CN(C)S(=O)(=O)c1cn(C)cn1
CN(Cc1ccccc1)C(=O)c1ccc2c(c1)NC(=O)C(N1CCOCC1)S2 (configuration not stated)
CCCOc1ccccc1C1C(C(=O)OC)=CN(C(C)C)C=C1C(=O)OC
CN(c1cccc(NS(=O)(=O)c2cccs2)c1)S(C)(=O)=O
CC(=O)c1ccccc1-c1csc2ncnc(Sc3nnnn3C)c12
CCn1c(CNc2ccc(C)cc2)nnc1SCC(N)=O
Cc1[nH]nc2ncc(C(=O)c3ccccc3O)cc12
Cn1c(SCc2ccon2)nc2ccccc2c1=O
CNC[C@@H]1OCCCC[C@H](C)Oc2ccc(NS(=O)(=O)c3cccs3)cc2C(=O)N([C@H](C)CO)C[C@@H]1C
